PLCg1 inh: PLC-gamma1 enzyme inhibitors, primary screen, biochemical, fluorescence, purified enzyme; fluorogenic substrate; AID 720700, 2013; inhibition, % at 12.2 µM; 370,000 tested, 0.84% active; in the data active = inhibition above about 9.5%
PLC-beta3 inh: human PLC-beta3 inhibitors, primary screen, biochemical, fluorescence; 1-phosphatidylinositol 4,5-bisphosphate phosphodiesterase beta-3 (Homo sapiens), Q01970; Purified PLC-beta3, fluorogenic substrate; inhibition, % at 12.2 µM; 370,000 tested, 0.18% active; AID 720704, 2013;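 also: 0% = median of compound wells on plate and 100% = full blocker control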
ADAM17 inh: ADAM17 inhibitors, primary screen, biochemical, QFRET. inhibition, % at 6.95 µM. recombinant ADAM17, EDANS/DABCYL FRET peptide cleavage. 370,000 tested, 0.83% active;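 active = inhibition above the mean of compounds lying between control limits plus 3 SD, set per campaign, cut at about 8.5% in these data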;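 also: 0% = DMSO-only wells as the low control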
KLK7 zymogen act: proKLK7 zymogen activators, primary screen, biochemical, fluorescence intensity; Kallikrein-7 (Homo sapiens), P49862; purified proKLK7, EDANS-DABCYL substrate fluorescence; 100% is mature enzyme control, 0% vehicle; activation, % at 7 µM; 370,000 tested, 0.9% active; AID 652039, 2013;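 active = activation above the mean of all tested compounds plus 3 SD, computed per campaign excluding outliers beyond control limits, cut at about 13% in these data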
ADAM10 inh: human ADAM10 inhibitors, primary screen, biochemical, QFRET, HTS. Disintegrin and metalloproteinase domain-containing protein 10 (Homo sapiens), O14672. recombinant ADAM10, EDANS/DABCYL FRET peptide cleavage, 3 h. inhibition, % at 7 µM. 370,000 tested, 0.62% active. AID 720582, 2013;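 active = inhibition above a per-campaign cutoff equal to the mean of compounds falling between control-based bounds plus 3 SD, cut at about 20% in these data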;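 also: 0% = DMSO wells while the 100% control is not disclosed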
Target sequence (O14672 214-748 limits assumed): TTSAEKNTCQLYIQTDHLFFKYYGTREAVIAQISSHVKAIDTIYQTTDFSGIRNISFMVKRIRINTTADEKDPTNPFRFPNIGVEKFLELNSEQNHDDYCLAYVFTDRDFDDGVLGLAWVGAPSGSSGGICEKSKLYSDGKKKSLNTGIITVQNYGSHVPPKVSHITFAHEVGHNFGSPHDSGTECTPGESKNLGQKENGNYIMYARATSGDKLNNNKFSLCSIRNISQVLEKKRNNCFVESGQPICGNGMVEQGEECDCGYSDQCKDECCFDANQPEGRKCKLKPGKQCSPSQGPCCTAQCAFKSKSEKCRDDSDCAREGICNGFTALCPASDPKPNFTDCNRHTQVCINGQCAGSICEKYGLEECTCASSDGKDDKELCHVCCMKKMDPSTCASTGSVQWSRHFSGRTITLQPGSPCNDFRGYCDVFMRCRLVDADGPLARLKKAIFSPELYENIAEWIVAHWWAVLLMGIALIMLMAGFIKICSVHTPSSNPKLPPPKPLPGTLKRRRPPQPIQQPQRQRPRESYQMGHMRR
HGIII-sPLA2 inh: human group III sPLA2 inhibitors, primary screen, biochemical, QFRET, BODIPY PC-A2 liposome substrate | Group 3 secretory phospholipase A2 (Homo sapiens), Q9NZ20 | QFRET BODIPY PC-A2 liposome hydrolysis, fluorescence | inhibition, % at 12.2 µM | 370,000 tested, 0.56% active | AID 743126, 2013;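 active = inhibition above mean plus 3 SD of compounds lying within the high and low control bounds, cut at about 19% in these data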;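 also: 0% = median of test compound wells and 100% = no enzyme DMSO wells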
PLCg1 ctr: PLC-gamma1 enzyme inhibitors, counter-screen for PLC-beta3 inhibitor project, biochemical, fluorescence; shares compounds with PLCg1 inh; purified PLC-gamma1, fluorogenic substrate; inhibition, % at 12.3 µM; 3,300 tested, 3.1% active; AID 743258, 2014; in the data active = inhibition above about 9.5%
PLCbeta3 conf: PLC-beta3 inhibitor confirmation, biochemical, fluorescence, purified enzyme; shares compounds with PLCg1 inh; fluorogenic substrate fluorescence; inhibition, % at 12.3 µM; 3,300 tested, 1% active; AID 743261, 2014
Starred values were filed as active, the others as inactive; . = not tested or not shown. Rows were chosen to be rich in hits. Some 3.4% of all compounds tested hit in one or more screens of this group. Rule as the data show it, unless noted: active = inhibition above about 11%; inactive = the rest.

SMILES | PLCg1 inh | PLC-beta3 inh | ADAM17 inh | KLK7 zymogen act | ADAM10 inh | HGIII-sPLA2 inh | PLCg1 ctr | PLCbeta3 conf
COc1ccc(C#CCN(Cc2ccc(OC)cc2OC)C(N)=NC(=O)CCc2ccccc2)cc1 | -3.1 | -6.0 | 4.4 | -0.8 | 12.1 | -13.2 | . | .
COc1ccc(OC)c(NC(=O)CCNS(=O)(=O)c2ccc3c(c2)oc(=O)n3C)c1 | 5.8 | 12.4* | 7.0 | 0.2 | 7.5 | -1.1 | -3.1 | -1.8
COC(=O)[C@H](C)NC(=O)/C=C/c1ccc(OC)cc1 | 9.8* | 10.3 | -1.8 | -0.5 | 4.4 | -2.7 | 6.9 | 3.2
O=C(NC(NC(=S)Nc1cccc(C(=O)O)c1)C(Cl)(Cl)Cl)OCc1ccccc1 (configuration not stated) | 0.0 | 1.9 | -1.0 | 0.3 | -3.4 | -4.8 | . | .
Cc1c(CN(C)C(=O)c2ccc(Br)o2)cnn1C | 11.9* | 4.9 | 3.0 | -0.1 | 8.9 | -1.8 | -7.3 | -4.6
O=C(CSc1nnc(-c2ccccc2)n1-c1ccccc1)Nc1ccc(Oc2ccccc2)cc1 | -0.7 | -2.0 | -1.0 | 0.2 | -4.2 | 0.5 | . | .
CCC(c1nnnn1Cc1cccs1)N1CCN(c2nc3ccccc3s2)CC1 (configuration not stated) | -1.3 | -0.2 | -0.3 | 0.9 | 4.5 | -19.2 | . | .
COc1ccc(CN2C3=NC(c4ccccc4)CC(=O)N3/C(=C\c3ccccc3)C2c2ccccc2)c(OC)c1 (configuration not stated) | -1.7 | -2.5 | 2.3 | . | 5.8 | -8.0 | . | .
COc1ccc(NC(=O)CCCN2C(=O)CCC2=O)cc1Cl | 11.0* | 2.6 | 2.9 | 0.1 | -0.4 | -3.8 | -5.5 | -1.2
CC(C)Cc1ccc(S(=O)(=O)Nc2cccnc2)cc1 | 9.8* | -0.3 | 1.9 | -0.4 | 10.0 | -18.0 | -4.5 | -7.8
CCOC(=O)c1cnn(-c2nc(C)cc(C)n2)c1N | 10.1* | 5.2 | 3.6 | -0.7 | 1.9 | 9.9 | -2.1 | -1.3
CC(=O)Oc1ccc(/C=N/NS(=O)(=O)c2ccccc2)cc1 | 9.2 | 11.2* | 2.7 | -0.1 | -6.1 | 5.6 | -1.5 | -0.2
COc1cc2[nH]c(=O)n(CCCCCC(=O)NC3CCCC3)c(=O)c2cc1OC | 10.3* | -4.7 | -10.4 | 0.1 | -11.9 | 16.2 | -0.4 | -5.6
CC(C)CN1C(=O)[C@@]2(CC(=O)N(C)C2c2ccccc2)c2cc(-n3cc(CCc4ccccc4)nn3)ccc21 (some centres not stated) | 10.1* | 0.9 | 4.7 | -1.2 | 3.4 | 7.2 | -2.2 | -0.5
COC(=O)c1sccc1NC(=S)Nc1ccccc1 | 2.5 | 3.7 | -2.6 | 0.4 | -5.4 | 10.8 | . | .
CC(C)OC(=O)c1ccc(N2C(=O)C3CC=CCC3C2=O)cc1 (configuration not stated) | -0.5 | 0.9 | -5.1 | 0.4 | 0.5 | -8.8 | . | .
CN(CCOC(=O)c1occ2ccccc12)C1CN(Cc2cn(Cc3ccccc3Cl)nn2)S(=O)(=O)C1 (configuration not stated) | -0.9 | 2.3 | -6.1 | 0.5 | -8.0 | -4.3 | . | .
O=C(Oc1ccc(Br)cc1C(=S)N1CCCC1)c1ccccc1F | 13.2* | 1.7 | 6.3 | -0.3 | 10.2 | -8.7 | -4.2 | -2.8
O=C(O)c1cnccn1 | 1.7 | -0.6 | -3.5 | -0.4 | 3.8 | 12.3 | . | .
CCN1C(=O)C2(Nc3ccccc3-c3nc4ccccc4n32)c2cc(OC)ccc21 (configuration not stated) | -24.6 | -31.8 | -2.0 | 0.6 | -9.5 | -15.3 | . | .
CC(=O)c1ccc(N2CCN(C(=O)c3ccc(Br)cc3)CC2)c(F)c1 | 1.6 | 12.2* | 8.4 | 0.0 | 6.6 | -2.6 | -12.2 | -9.6
NC(N)=N/N=C/c1ccc(OCc2ccccc2)c(OCc2ccccc2)c1 | 12.2* | -4.0 | 8.4 | -0.3 | 14.0 | -9.8 | 4.0 | 3.7
CCNC(=S)N/N=C/c1ccc(OCC(=O)Nc2ccc(OC)cc2)c(OC)c1 | 15.6* | 16.7* | 6.9 | -1.4 | 0.7 | -4.3 | 5.3 | -0.8
CCC(C)(C)C1CCc2[nH]nc(C(=O)O)c2C1 (configuration not stated) | 1.6 | 1.6 | 2.5 | 0.3 | -9.5 | 7.0 | . | .
COc1ccc(OC)c(C(c2nnnn2Cc2ccco2)N2CCN(C)CC2)c1 (configuration not stated) | 7.0 | -0.5 | 0.0 | -0.8 | 7.0 | 4.4 | . | .
SMILES | PLCg1 inh | PLC-beta3 inh | ADAM17 inh | KLK7 zymogen act | ADAM10 inh | HGIII-sPLA2 inh | PLCg1 ctr | PLCbeta3 conf
O=C1NC[C@H](c2ccccc2)OC(=O)[C@@H](Cc2ccc(F)cc2)CC/C=C/C[C@H]1CC(=O)N(CCO)Cc1ccccc1 | 3.6 | -1.1 | 5.7 | 0.4 | 13.5 | -45.5 | . | .
Cc1ccc(C)c(OCCCNCc2ccccc2)c1 | 15.3* | 1.1 | 1.1 | 0.0 | 3.8 | -0.5 | -5.1 | 0.1
O=S1(=O)c2ccc(N3CCC[C@H]3CO)cc2O[C@H]2CCN1C2 | -3.2 | 0.8 | -7.0 | 0.5 | -5.5 | -3.3 | . | .
COc1ccc(NC(=O)c2nn(C)cc2[N+](=O)[O-])cc1 | 1.9 | -1.0 | 0.8 | -0.4 | 4.3 | 6.0 | . | .
Cc1cccc(Nc2nnc(SCC(=O)Nc3ccc(C(=O)O)cc3)s2)c1 | 9.8* | 0.2 | -5.8 | -0.5 | 5.8 | -21.4 | -4.4 | -4.0
CCn1c2ccccc2c2cc(NC(=O)COC(=O)c3cc(Cl)cc(Cl)c3)ccc21 | -2.2 | 2.1 | -0.5 | -0.5 | -4.6 | 2.8 | . | .
CCn1c(C(=O)NCCCc2ccccc2)cc2sccc21 | 0.2 | 3.8 | 5.5 | 0.1 | 2.9 | -11.1 | . | .
NC(=O)COC(=O)CCCc1nc2ccccc2s1 | 11.9* | 11.4* | 5.6 | -0.5 | 15.0 | 4.2 | -8.5 | -3.8
Cc1cccc(NC(=O)C2CCCN2S(=O)(=O)c2cccc3cccnc23)c1C (configuration not stated) | 0.5 | 0.6 | 2.4 | 0.0 | 6.0 | -1.3 | . | .
CCOC(=O)/C(C#N)=C1/C=CN(C)C=N1 | 10.2* | 7.9 | 1.2 | -0.1 | -0.7 | -0.2 | 13.7* | 8.6

Source: PubChem
